First the molecules themselves.
B1: chr1:43978039:43978149:+|3pUTR|ENSG00000117410|unk|total|mutant (ssRNA)
RNA: GGGAGUUCUACAGUCCGACGAUCGGCCGUGCCUCACUUUUAUUUAUUGCUGGUUUUCCUGGGACAGCUGGAGCUGUGUCCCUCCGCCUUUCAGAGGCUUGGUGUUCAGGGCCCUCCCUGCACUCCCCUCUUGCUGCGUGUUGACAACAGAGGAUUGAGCAUCA
B2: ENSG00000107863:be:win_5401|CDS|ENSG00000107863|bound_else_gene|NA|bound_elsewhere_windowed (ssRNA)
RNA: GGGAGUUCUACAGUCCGACGAUCAGACAUACACUAGGAGGGCACAGAGAUGCUACCGAAAUCAGCGUUUUGAAUUUUUGGAAAGUGCAUGAGCAGAGCGGGGAGAGAGAAUCUGAACUUUCAGCUGUAAACCGGUUAAAACCACAACAGAGGAUUGAGCAUCA
B3: ENSG00000156976:stop:overlap|stop_codon|ENSG00000156976|stop_codon|NA|stop_codon (ssRNA)
RNA: GGGAGUUCUACAGUCCGACGAUCCUUUGGUUAUAAAUUAUGAUCUACCUACCAAUCGUGAAAACUAUAUUCACAGGAGUCGAUAGCAGCAGUUGGUGACGAGAUGGCACUCAGAAACGGCGUUGACGUAAUUUAGGACGUGGACAACAGAGGAUUGAGCAUCA
B4: chr2:159967538:159967678:-|CDS|ENSG00000153246|control|control|control (ssRNA)
RNA: GGGAGUUCUACAGUCCGACGAUCUAGUGAAGAGUGUUCAGUUUCUAUGCCUAGUAUCUGUAAGCGAAAAAAGGUUUGGCUCAUAGAGAAAAAGAAAGAUACACCAAAACAACAUGGAACGUGUCCCAAAGGAUGGCUAUAUUUCAACAGAGGAUUGAGCAUCA
B5: ENSG00000187498:stop:overlap|stop_codon|ENSG00000187498|stop_codon|NA|stop_codon (ssRNA)
RNA: GGGAGUUCUACAGUCCGACGAUCAGGUGAACCGGGACCUCCUGGAUUGCCAGGCUCCGUGGGGUCUCCAGGAGUUCCAGGAAUAGGCCCCCCUGGAGCUAGGGGUCCCCCUGGAGGACAGGGACCACCGGGGUUGUCAGGCCCCAACAGAGGAUUGAGCAUCA
B6: chr10:71816642:71816777:-|3pUTR|ENSG00000197746|msi1_unk|total|mutant (ssRNA)
RNA: GGGAGUUCUACAGUCCGACGAUCUUGUUUGGGGUUCUGUGGGUUUGGGUGGGAAGAGGGCCAUCUGCCUGAAUGUAACCUGCCCGCUCUCCGAAGGCCCUGCGGGCCUGGCUUGUGUGAGCGUGUGGACAGUGGUGGCCGCGCCAACAGAGGAUUGAGCAUCA
B7: chr20:35276351:35277713:-|three_prime_utr|ENSG00000126005|control|control|control (ssRNA)
RNA: GGGAGUUCUACAGUCCGACGAUCCUCCUCUCCCCACGUCCCUGCGUCUCUUACACCCCCUCCCACCCGAGGCUCCCCAGAGAUAGCAGAGAAUUCGAAGAGGUCGCCGGGGACUGGAAAGAAGUCCCGGCAGGGCCGCCUUCGCAACAGAGGAUUGAGCAUCA
B8: chr2:42328916:42329027:+|CDS|ENSG00000143924|unk|FALSE|unique (ssRNA)
RNA: GGGAGUUCUACAGUCCGACGAUCAGAAGGAUCUGAUGGGACAGAUAUCAAUGCACUGGUGCGAUCCCACAAUAGAAAGGUGAUAGCUGUUGCCGAUGACUUUUGUAAAGUCCAUCUGUUUCAGUAUCCCUGCUCCAAAGCAAACAACAGAGGAUUGAGCAUCA
B9: chr1:28742582:28742694:+|CDS|ENSG00000198492|unk|FALSE|bound_elsewhere (ssRNA)
RNA: GGGAGUUCUACAGUCCGACGAUCAGCAACGGAGAGCCCCACUUCCUACCAGAUGCAAUGUUUGGGCAACCAGGAGCCCUAGGUAGCACUCCAUUUCUUGGUCAGCAUGGUUUUAAUUUCUUUCCCAGUGGGAUUGACUUCUCACAACAGAGGAUUGAGCAUCA
B10: chr1:235182574:235182675:-|CDS|ENSG00000054267|unk|FALSE|unique (ssRNA)
RNA: GGGAGUUCUACAGUCCGACGAUCUUUGACCAACAACAGAAAUGAUCUUAUUUCAAAGGAGGAACAGAACAGUUCAUCUUUGCUAGAAGAAAACAAAGUUCAUGCAGAUUUGGUAAUAUCCAAACCAGUGUCAAAAUCUCCAGACAACAGAGGAUUGAGCAUCA
B11: chr14:81473690:81473791:-|3pUTR|ENSG00000071537|msi1|total|mutant (ssRNA)
RNA: GGGAGUUCUACAGUCCGACGAUCCAGUGUUUUGGAAGUAUGCAUGCAGGCCUAUAAAUGAAAAACACAAUUCUUUAUGUGUACCGCAUGUGUAUUAAUGUCUAACUACAUACGCAAAAACUUCCUUUACAGAGGUUCGGACUACAACAGAGGAUUGAGCAUCA
B12: chr3:124966548:124966651:-|3pUTR|ENSG00000173706|unk|FALSE|bound_elsewhere (ssRNA)
RNA: GGGAGUUCUACAGUCCGACGAUCAGGAAGAAUGCAAAGUUCAGUAUUUCAAUACUUUGUAUUUUACUUGAAAUUACCCUUAGUAGCAUCUUUUUUUUCCUGUCUGAAAGCUUUUGUGUGGAUGAGAAGGGACAUUUCAUUUCCCAACAGAGGAUUGAGCAUCA
B13: chr1:225419324:225419425:-|CDS|ENSG00000143815|msi1|FALSE|unique (ssRNA)
RNA: GGGAGUUCUACAGUCCGACGAUCUUACAUAGCAACACAGUAUAGCCUUCGUCCAAGAAGAGAAGAAGUCAAAUUAAAAGAAAUAGAUUCUAAGGAAGAAAAAUACGUUGCAAAAGAACUGGCAGUGAGAACCUUUGAAGUGACCAACAGAGGAUUGAGCAUCA
B14: chr16:18841627:18841728:-|CDS|ENSG00000157106|msi1|FALSE|bound_elsewhere (ssRNA)
RNA: GGGAGUUCUACAGUCCGACGAUCUACAAUUAAUCGCCAAGAAACACCCCGGUUCCAUGCUCGACACUAUUCUGUAACACCACUAGGAACAAGAUCAGGACUAAUCCAGUGGGUAGAUGGAGCCACACCCUUAUUUGGUCUUUACAACAGAGGAUUGAGCAUCA
B15: chr15:65058426:65058617:-|CDS|ENSG00000103710|control|control|control (ssRNA)
RNA: GGGAGUUCUACAGUCCGACGAUCCUGAACUGGGCCCAUGCCUUCCUGGUGGUGUACAGCGUCGACAGCCGCCAGAGCUUUGAUAGCAGCAGCAGCUACCUGGAGCUGCUUGCCUUGCACGCGAAGGAGACACAGCGCAGCAUCCAACAGAGGAUUGAGCAUCA
B16: chr8:28970260:28970371:+|CDS|ENSG00000147421|unk|total|mutant (ssRNA)
RNA: GGGAGUUCUACAGUCCGACGAUCUCUUCCUCUACAGCUACAGCUUCCACACAGACGCAGCAUUCGGGAAUGUCCCCGUCACCCCGCAACAGUUAUGAUACUUCCCCACAGCCUUGCACUACCAAUCAAAAUGGGAGGGAGAAUCAACAGAGGAUUGAGCAUCA

Over roughly 5,800 sequences, “enrichment r” has its median near 0.68; the highest 2% begin near 11. Not all results are given here.

In this test the target is T1, UNK ZnF1-6 (called full-length) (human, UniProt Q9C0B0 30-357).
T1 sequence: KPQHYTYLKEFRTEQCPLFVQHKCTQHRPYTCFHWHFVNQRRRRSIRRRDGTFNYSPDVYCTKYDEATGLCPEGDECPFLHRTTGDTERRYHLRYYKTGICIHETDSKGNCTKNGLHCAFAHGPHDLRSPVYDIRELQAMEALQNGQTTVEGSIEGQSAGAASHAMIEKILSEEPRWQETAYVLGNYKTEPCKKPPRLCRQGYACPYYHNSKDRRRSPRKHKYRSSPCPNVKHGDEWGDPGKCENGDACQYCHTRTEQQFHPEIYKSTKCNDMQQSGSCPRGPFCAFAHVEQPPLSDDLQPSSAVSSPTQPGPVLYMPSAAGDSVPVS
The experiment in a line: nsRBNS (natural sequence RNA bind-n-seq); RBNS binding buffer (assumed for nsRBNS): 25 mM Tris pH 7.5, 150 mM KCl, 3 mM MgCl2, 0.01% Triton X-100, 500 ug/ml BSA, 20 U/ml SUPERase-In, 4 C; UNK is unkempt and MSI1 is Musashi-1; names of the RNAs are library labels; protein concentration not given here; high values mean tight binding.
B1 had a binding signal of 0.779 enrichment R.
As for B2, the binding signal was 0.693 enrichment R.
As for B3, the binding signal is 0.52 enrichment R.
Molecule B4 came in with a binding signal of 0.378 enrichment R.
In the case of B5, the binding signal turned out to be 0.745 enrichment R.
In turn, B6 showed a binding signal of 0.901 enrichment R.
Molecule B7 showed a binding signal of 0.869 enrichment R.
The result for B8 reads 0.424 enrichment R; that for B9, 0.665 enrichment R; that for B10, 0.258 enrichment R.
Turning to B11, the binding signal is 0.563 enrichment R.
Regarding B12, the binding signal is 1.1 enrichment R.
For B13, the binding signal was 0.538 enrichment R.
The result for B14 reads 0.869 enrichment R; that for B15, 0.597 enrichment R.
Under B16 stands 0.625 enrichment R.

These data come from publication PMC12136788.
